Bioassay records (PubChem)
TDP1 cell CPT – DT40-hTDP1 cell growth loss with CPT. chicken DT40 Tdp1-/-;hTDP1 cells + 20 nM CPT, ATP luminescence, 48 h. Potency, µM (doses to about 46.2 µM), for the others: at the top dose activity change, negative = growth inhibition, most hits filed as inhibitors. 420,000 compounds, 12% hits; also: potency is read from the fitted curve at half-maximal effect; % is scaled to controls: 0 for no effect and ±100 for the full control effect; nearly all actives have a fitted effect of over 55% in size
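Cell growth measured by CellTiter-Glo luminescence after a minimum 48 h, 37 C compound exposure with 20 nM CPT in Tdp1-knockout DT40 cells stably expressing hTDP1, seeded 400/well; qHTS titration format.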
TGFb SMAD3 inh – TGF-b pathway inhibition | HepG2 CAGA-GFP TGF-b/SMAD3 reporter, GFP fluorescence, 18 h; TGF-beta stimulated, 500 pg/mL final | Potency, µM (titrated, usually from 46.1 µM), for inactives: at the top dose activity, negative = inhibition, usual class: inhibitors | 410,000 compounds, 1.2% hits | AID 588855; also: potency is read from the fitted curve at half-maximal effect; % is scaled to controls: 0 for no effect and ±100 for the full control effect; nearly all actives have a fitted effect of over 65% in size
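Inhibition was scored as loss of TGF-beta-induced (500 pg/mL final, 18 hours, 37 degrees C) GFP in HEPG2 cells carrying a CAGA-GFP reporter, in DMEM with 1% FBS. Well GFP was summed per cell; Activity was normalised to unstimulated and stimulated DMSO wells, then concentration-response fitting.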
DT40 TDP1 no CPT – qHTS for Inhibitors of human tyrosyl-DNA phosphodiesterase 1 (TDP1): qHTS in cells in absence of CPT; DT40 Tdp1-/- hTDP1 cells, no CPT, ATP luminescence, 48 h; Potency, µM (top dose mostly 46.2 µM), without a hit: top-dose activity change, negative = growth inhibition, hits mostly inhibitors; 420,000 compounds, 15% hits; also: potency is read from the fitted curve at half-maximal effect; % is scaled to controls: 0 for no effect and ±100 for the full control effect; nearly all actives have a fitted effect of over 55% in size
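Cells were dispensed at 400 per well, compounds added by pin tool, plates incubated ≥48 hr at 37 °C, then CellTiter-Glo added for 30 min at room temperature before luminescence reading. Line: DT40 Tdp1-/- complemented with hTDP1; camptothecin omitted.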
HepG2 tox – HepG2 cytotoxicity, counter-screen for TGF-b inhibitors; Potency, µM (highest dose often 46.1 µM), inactives show at the highest dose activity change, negative = cytotoxicity, most hits filed as cytotoxic; HepG2 CAGA-GFP viability, ATP luminescence, 18 h; AID 588856; 410,000 compounds, 0.76% hits; also: potency is read from the fitted curve at half-maximal effect
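CellTiter-Glo luminescence gave cytotoxicity after 18 hours at 37 degrees C. The cells were HepG2 CAGA-GFP in 1% FBS DMEM, stimulated with 500 pg/mL TGF-beta after compound addition. %Activity was normalised to no-cell wells (complete cell-killing) and DMSO (no toxicity), and curves were fitted and classified.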
IL1B secr inh – blocks inflammasome-driven IL-1 beta release | THP-1 LPS/ATP IL-1B secretion, AlphaLISA, 16 h; stronger effect = lower value | activity change, % at 57.5 µM | 360,000 compounds, 4.7% hits | AID 743279; in the data active = activity change below about -50%; inconclusive = mostly about -30% to -49%; also: % is scaled to controls: 0 for no effect and ±100 for the full control effect
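Secreted IL-1B measured by AlphaLISA bead assay after 16 h compound exposure of THP-1 cells; compounds (final up to 57.5 uM) added 1 h before LPS (250 ng/mL) and ATP (1.25 mM) stimulation; lower signal means less secretion.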
TDP1 block – TDP1 (human) enzyme inhibition. recombinant TDP1, AlphaScreen DNA substrate cleavage. Potency, µM (series often up to 130 µM), without a hit: at the top dose activity change, negative = inhibition, most hits filed as inhibitors. 350,000 compounds, 0.28% hits; also: potency is read from the fitted curve at half-maximal effect; % is scaled to controls: 0 for no effect and ±100 for the full control effect; nearly all actives have a fitted effect of over 40% in size
Target sequence (Q9NUW8 whole entry, looked up): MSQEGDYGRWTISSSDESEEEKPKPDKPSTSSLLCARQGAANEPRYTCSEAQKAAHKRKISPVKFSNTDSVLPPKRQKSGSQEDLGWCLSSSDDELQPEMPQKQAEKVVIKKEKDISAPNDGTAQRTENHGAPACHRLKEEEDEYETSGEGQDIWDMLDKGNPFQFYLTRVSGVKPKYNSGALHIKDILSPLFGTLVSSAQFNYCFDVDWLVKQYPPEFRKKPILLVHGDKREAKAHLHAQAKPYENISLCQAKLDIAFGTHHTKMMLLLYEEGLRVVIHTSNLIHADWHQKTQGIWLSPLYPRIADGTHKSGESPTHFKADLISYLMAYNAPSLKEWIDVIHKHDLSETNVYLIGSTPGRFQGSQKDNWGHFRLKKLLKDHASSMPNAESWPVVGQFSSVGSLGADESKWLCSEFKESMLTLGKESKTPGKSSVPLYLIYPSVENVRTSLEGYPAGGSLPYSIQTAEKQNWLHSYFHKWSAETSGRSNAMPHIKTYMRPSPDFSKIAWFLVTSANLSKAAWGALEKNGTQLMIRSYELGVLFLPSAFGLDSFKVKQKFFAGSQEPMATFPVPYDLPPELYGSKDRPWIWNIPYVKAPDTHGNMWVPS
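Here, a 5' biotin and 3' phosphotyrosine-FITC DNA oligonucleotide reports Tdp1 activity: intact substrate bridges AlphaScreen beads, while cleavage leaves a 3' phosphate and drops signal. All incubations at room temperature.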
* marks the source's active call; other numbers are inactive results; i = inactive; ? = inconclusive; / = no result given; [ ] = remark or other dose. Sampled rows, rich in hits. Any-hit rate of the full collection: about 18%. Unless noted, calls follow the shape of the dose curve; as a rule, active = well fitted curve in the direction sought with a large enough effect; inconclusive = small, poorly fitted or top-dose-only effect, or another doubt; inactive = no such curve, though single readings can be large; an effect the other way counts as inactive or inconclusive.

SMILES | TDP1 cell CPT | TGFb SMAD3 inh | DT40 TDP1 no CPT | HepG2 tox | IL1B secr inh | TDP1 block
CC1(C)CC2(CC(c3ccccc3F)c3ccc(O)c(O)c3O2)NC(=S)N1 (configuration not stated) | ? | ? | 23µM* | 3% | -6 | 10%
Cc1ccc(S(=O)(=O)N(Cc2cc3ccccc3[nH]c2=O)c2cccc(C)c2)cc1 | 10µM* | -4% | 7.3µM* | -20% | 18 | 1%
Cc1cc(C)c(C)c(S(=O)(=O)N2CCC(C(=O)NCCCN3CCCC3=O)CC2)c1C | ? | -18% | ? | -9% | -13 | 3%
CCc1ccc(NC(=O)CC2C(=O)N(c3ccc(Cl)cc3)C(=O)N2Cc2ccco2)cc1 (configuration not stated) | 21µM* | ? | ? | -46% | / | 6%
OC(c1ccccn1)(c1ccccn1)c1ccccn1 | ? | 0% | ? | 9% | 14 | 3%
C#CCn1c(=NC(=O)CSCC(=O)N2CCOCC2)sc2ccccc21 | -9% | -2% | ? | -9% | -8 | 3%
COc1ccc(C2c3c(n(C)c4ccccc34)C(=O)N2CC(=O)Nc2ccccc2F)cc1 (configuration not stated) | 16µM* | 0% | ? | -32% | / | 3%
Cc1ccc(S[C@@H](CCN2CC[C@H](C)CCC2=O)c2ccccc2)cc1 | ? | ? | 16µM* | -16% | ? | /
O=C(CSc1ccc(F)cc1)Nc1ccc(Br)cc1 | -30% | ? | 18µM* | -14% | 0 | -4%
Cc1ccc(-c2nnn3c2nc(NCCc2ccc(S(N)(=O)=O)cc2)c2ccccc23)cc1 | -19% | ? | ? | -23% | 28 | 3%
CC1=C2C3OC(=O)C(C)C3CCC2(C)C=CC1=NO (configuration not stated) | -10% | 7% | -32% | 3% | 2 | /
O=C(NC1CCN(Cc2ccccc2)CC1)c1cccc(S(=O)(=O)Nc2ccc(Br)cc2)c1 | 21µM* | ? | ? | -41% | ? | /
Cc1cc(-c2ccnc(-n3ncc(C(=O)N(C)CC(O)c4ccccc4)c3C)n2)c(C)s1 (configuration not stated) | 0%[9.04 µM] | / | -30% | / | / | /
CC1CCN(C(=O)C2CCCN(c3ncnc4c3nc3n4CCCCC3)C2)CC1 (configuration not stated) | ? | -9% | ? | -3% | 14 | 3%
O=C(C[C@@H]1CC[C@@H]2[C@H](COC[C@H](O)CN2CCC(F)(F)F)O1)NCc1ccc2c(c1)OCO2 | -28% | / | -22% | / | 9 | /
CCOc1cc(-c2ccc(OC(=O)c3ccc(OC)cc3)c(OC)c2)cc(=O)c2c(C)oc(C)c12 | 15µM* | 0% | 18µM* | 1% | / | 5%
N#CC(C#N)=C1C=CC=CN1/C(=C\c1ccco1)C(=O)c1ccc(-c2ccccc2)cc1 | 0.92µM* | 7.1µM* | 0.58µM* | 11µM* | -67* | 4%
O=C(Nc1ccccc1)c1ccccc1NS(=O)(=O)c1ccc(Cl)s1 | ? | 13µM* | ? | -31% | 0 | 0%
CC1CCCCN1CCCNC(=O)Cn1ncc2c3ccccc3n(Cc3ccccc3)c2c1=O (configuration not stated) | 10% | -3% | -20% | -12% | / | 5%
Cc1ccc2cc(CN(Cc3cccs3)Cc3nnnn3CC3CCCO3)c(=O)[nH]c2c1 (configuration not stated) | ? | -10% | ? | -21% | ? | 2%
N#CC12C(=O)NC(=O)C1(C#N)C21CCCC1 (configuration not stated) | 11% | 4% | 0% | -3% | -5 | /
COc1ccc(NC(=S)N(CCc2ccc(OC)c(OC)c2)Cc2ccccn2)cc1 | -18% | -15% | ? | 5% | 38 | 8%
CCCn1c(C)cc(C(=O)COC(=O)c2ccc(Cl)c(S(=O)(=O)N3CCCC3)c2)c1C | 23µM* | 11% | 15µM* | 4% | 11 | 6%
Cc1nccn1CC(O)Cn1c2ccccc2c2ccccc21 (configuration not stated) | ? | -7% | ? | -28% | -53* | 4%
COCCNC(=O)[C@H](C)[C@@H]1C[C@@]1(C)[C@@H](NC(=O)OCc1ccccc1)c1ccccc1 | / | / | / | / | / | 7%
SMILES | TDP1 cell CPT | TGFb SMAD3 inh | DT40 TDP1 no CPT | HepG2 tox | IL1B secr inh | TDP1 block
COc1cccc(Nc2nc(N)nc(CCl)n2)c1 | 13µM* | ? | ? | -40% | / | 7%
CCN1CCN(C(=O)c2ccc(N3CC4CC(C3)c3cccc(=O)n3C4)c(NC(=O)c3cc(OC)cc(OC)c3)c2)CC1 (configuration not stated) | 12% | 7% | 16% | 4% | -24 | 1%
CNC(=O)c1cc2c(cn1)[nH]c1ccccc12 | ? | -1% | ? | -28% | 45 | 6%
CCN(CC(=O)NC1CCS(=O)(=O)C1)S(=O)(=O)c1ccc(C)cc1C (configuration not stated) | -26% | -4% | -15% | 3% | 0 | 3%
O=C(NCc1ccccc1)C(c1ccc(C(F)(F)F)cc1)n1c(=O)c(-c2cc3ccccc3[nH]2)nc2ccccc21 (configuration not stated) | ? | / | 15µM* | / | 75 | /
COc1cc(CNc2ccc(C(=O)O)cc2)cc(Br)c1OCC(=O)NC(C)(C)C | 7% | -30% | ? | -4% | 12 | -3%
CCCCN(CC)CCCNC(=O)c1cc2c(-c3ccc(OC)c(OC)c3)nn(C)c2s1 | ? | 9% | ? | -21% | -70* | -2%
O=C(NCc1ccccn1)c1c(-c2ccccc2)sc2ccccc12 | 23µM* | -11% | ? | -35% | 81 | -4%
COc1ccc(OC)c(C2OCCC=CC2C)c1 (configuration not stated) | / | / | / | / | / | 6%[21 µM]
CC(=O)NC(CCC(=O)O)C(=O)O (configuration not stated) | 0% | 12% | 3% | -11% | -5 | -7%
COc1cc2c(cc1OC)C(c1oc(-c3ccc(-c4cc(Cl)ccc4Cl)o3)cc1C)=NCC2 | 1µM* | 4% | 0.35µM* | 16% | / | /
O=C(Nc1ccccc1Cl)c1ccc(=O)[nH]n1 | 3% | -6% | 12% | -49% | 20 | /
COc1ccccc1OCC(=O)NCC1CCCN(C(=O)c2ccccc2C(C)=O)C1 (configuration not stated) | 8% | -6% | 3% | -27% | -7 | -2%[56.1 µM]
Cc1cc(O)c(NC(=S)NC(=O)c2ccc(-c3ccc(Cl)cc3)o2)cc1C | ? | ? | 21µM* | -93% | -20 | 11%
C#CCn1c(S(=O)(=O)Cc2ccc(F)cc2)nc(-c2ccccc2)c1-c1ccccc1 | 15µM* | -12% | 10µM* | -16% | ? | 3%
